Reference: PMC4336329 (PLoS ONE, 2015)
Hit rate of the full screen: of about 310,000 compounds, about 14,000 (4.5%) showed an effect of 50% or more. Effects have a minus sign here. This excerpt belongs to a sample that is enriched for strong results.

target: human ether-à-go-go-related gene (hERG) potassium channel (human, UniProt Q12809); test: primary screen, population patch clamp on CHO cells stably expressing hERG; higher = less effect of the substance
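Note: peak tail current of the secondary pulse compared with the same well before compound.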

human ether-à-go-go-related gene (hERG) potassium channel, sequence (Q12809 whole entry, looked up): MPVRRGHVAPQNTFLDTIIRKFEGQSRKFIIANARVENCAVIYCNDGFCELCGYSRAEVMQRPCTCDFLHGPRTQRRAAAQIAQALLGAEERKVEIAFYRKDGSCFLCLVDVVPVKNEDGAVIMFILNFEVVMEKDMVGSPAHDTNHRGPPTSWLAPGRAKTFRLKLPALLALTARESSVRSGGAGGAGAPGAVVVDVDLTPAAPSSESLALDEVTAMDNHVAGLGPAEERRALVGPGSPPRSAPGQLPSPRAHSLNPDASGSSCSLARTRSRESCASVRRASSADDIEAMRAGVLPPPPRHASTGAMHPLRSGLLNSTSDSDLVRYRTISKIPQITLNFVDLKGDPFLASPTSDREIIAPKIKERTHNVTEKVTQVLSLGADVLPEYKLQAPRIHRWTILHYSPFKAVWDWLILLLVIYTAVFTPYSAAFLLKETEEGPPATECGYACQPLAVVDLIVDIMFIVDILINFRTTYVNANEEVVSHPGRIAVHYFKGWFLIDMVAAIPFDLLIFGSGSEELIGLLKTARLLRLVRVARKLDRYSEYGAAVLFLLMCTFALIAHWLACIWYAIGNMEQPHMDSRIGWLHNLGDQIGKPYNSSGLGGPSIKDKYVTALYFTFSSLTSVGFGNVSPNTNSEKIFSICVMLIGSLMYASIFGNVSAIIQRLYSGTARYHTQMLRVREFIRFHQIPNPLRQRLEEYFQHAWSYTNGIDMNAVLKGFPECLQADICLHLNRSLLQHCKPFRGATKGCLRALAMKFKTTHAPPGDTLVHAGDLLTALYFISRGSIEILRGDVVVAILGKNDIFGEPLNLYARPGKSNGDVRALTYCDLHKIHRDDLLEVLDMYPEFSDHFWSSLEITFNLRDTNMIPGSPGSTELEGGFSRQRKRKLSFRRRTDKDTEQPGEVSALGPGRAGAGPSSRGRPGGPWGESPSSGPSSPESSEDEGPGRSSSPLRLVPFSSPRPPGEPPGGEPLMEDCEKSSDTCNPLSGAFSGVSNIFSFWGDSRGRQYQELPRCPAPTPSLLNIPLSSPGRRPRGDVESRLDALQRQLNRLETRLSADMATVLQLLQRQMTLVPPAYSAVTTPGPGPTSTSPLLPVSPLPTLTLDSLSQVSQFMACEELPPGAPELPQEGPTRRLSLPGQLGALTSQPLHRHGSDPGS

Going from COc1ccc(OC)c(S(=O)(=O)N(C)CC(=O)N2CCOCC2)c1 to COc1ccc(C(=O)Nc2ccccc2C(=O)N2CCOCC2)cc1Br, the “hERG current change (%, negative = inhibition) at 10uM” value falls from 11.3% to -17.3%.

Going from O=C(CSc1nc2ccccc2s1)N/N=C/c1ccccc1C(=O)O to O=C(CCCCCNC(=O)c1ccccc1)N/N=C/c1ccccc1, the “hERG current change (%, negative = inhibition) at 10uM” value falls from 30.5% to -9.98%.

First: CC1CCN(C(=O)CSc2nnc(-c3ccncc3)n2C)CC1
Second: CCc1ccc(-c2cc(C)no2)cc1S(=O)(=O)NCCN1CCC(C)CC1
The “hERG current change (%, negative = inhibition) at 10uM” value of the first is higher: 6.41% for the first, -7.14% for the second.

Compared with CCc1nc(N[C@@H](Cc2c[nH]c3ccccc23)C(=O)O)c2oc3ccccc3c2n1, CCOc1ccccc1-c1cc(C(=O)N/N=C/c2cccnc2)c2ccccc2n1 is lower in “hERG current change (%, negative = inhibition) at 10uM” value: 8.39% for the first, -6.35% for the second.

First: CC(C)(C)c1ccc(-c2cc(C(=O)NNC(=O)Nc3ccccc3)c3ccccc3n2)cc1
Second: Cc1ccccc1-c1cc(C(=O)N/N=C/c2cccnc2)c2ccccc2n1
The “hERG current change (%, negative = inhibition) at 10uM” value of the first is higher: 13.6% for the first, -3.87% for the second.

Compared with CCC(C)[C@H]1COCCS(=O)(=O)N1Cc1ccccc1F (some centres unmarked), CCn1cc(CNC(=O)C2CCC(=O)N(Cc3ccccc3F)C2)cn1 (centres unmarked) is higher in “hERG current change (%, negative = inhibition) at 10uM” value: -18.5% for the first, 8.25% for the second.

Compared with COc1ccc(-c2onc(C)c2C)cc1S(=O)(=O)NCCc1ccco1, COc1ccccc1CN1CCC(CNS(=O)(=O)c2cc(-c3onc(C)c3C)ccc2OC)CC1 is lower in “hERG current change (%, negative = inhibition) at 10uM” value: -41.8% for the first, -76.7% for the second.

Going from CCc1ccc(-c2cc(C)no2)cc1S(=O)(=O)N1CCCN(Cc2ccc(F)cc2)C1 to Cc1cc(-c2ccc(C)c(S(=O)(=O)NCC3CCN(Cc4ccc(F)cc4)CC3)c2)on1, the “hERG current change (%, negative = inhibition) at 10uM” value falls from 5.62% to -66.2%.

First: COc1ccccc1CN1CCC(CNS(=O)(=O)c2cc(-c3cc(C)no3)ccc2OC)CC1
Second: COc1ccccc1CN1CCC(CNS(=O)(=O)c2cc(-c3cc(C)no3)ccc2C)CC1
The “hERG current change (%, negative = inhibition) at 10uM” value of the first is higher: -58.2% for the first, -61.3% for the second.

First: COc1ccc(CNS(=O)(=O)c2cc(-c3cc(C)no3)ccc2OC)cc1OC
Second: CCOc1ccccc1CNS(=O)(=O)c1cc(-c2cc(C)no2)ccc1OC
The “hERG current change (%, negative = inhibition) at 10uM” value of the first is higher: 2.57% for the first, -18.4% for the second.

Going from COc1ccccc1CNS(=O)(=O)c1cc(C)ccc1OC to CCc1ccc(-c2cc(C)no2)cc1S(=O)(=O)NCc1ccccc1OC, the “hERG current change (%, negative = inhibition) at 10uM” value falls from 9.32% to -15.8%.

Compared with COc1ccc(-c2cc(C)no2)cc1S(=O)(=O)NCC1CCN(Cc2cc(C)ccc2C)CC1, Cc1cc(-c2ccc(C)c(S(=O)(=O)NCC3CCN(Cc4ccccc4F)CC3)c2)on1 is higher in “hERG current change (%, negative = inhibition) at 10uM” value: -72% for the first, -52.8% for the second.

Going from COc1ccc(-c2cc(C)no2)cc1S(=O)(=O)NCCCN1CCCCCC1 to COc1ccc(-c2cc(C)no2)cc1S(=O)(=O)NCCCN1CCN(c2ccccc2)CC1, the “hERG current change (%, negative = inhibition) at 10uM” value falls from -17.4% to -68%.

Compared with Cc1cc(-c2ccc(C)c(S(=O)(=O)NCC3CCN(Cc4cccc(F)c4)CC3)c2)on1, Cc1cc(-c2ccc(C)c(S(=O)(=O)NCCCN3CCN(c4ccccc4F)CC3)c2)on1 is higher in “hERG current change (%, negative = inhibition) at 10uM” value: -39.1% for the first, 10.3% for the second.

Compared with O=C(Nc1cccc(NC(=O)c2ccc(Br)cc2)c1)c1ccccc1, O=C(Nc1ccc(NC(=O)c2cccs2)cc1)c1ccc2c(c1)OCCO2 is lower in “hERG current change (%, negative = inhibition) at 10uM” value: 18% for the first, 15.6% for the second.

Going from CCCC(CCC(=O)Nc1ccn(-c2ccccc2)n1)C(=O)O (centres unmarked) to Cc1c(NC(=O)COC(=O)c2ccc(Br)o2)c(=O)n(-c2ccccc2)n1C, the “hERG current change (%, negative = inhibition) at 10uM” value rises from 4.5% to 13.8%.

First: COc1ccc(S(=O)(=O)N2CCCC(C(=O)NCc3ccccc3)C2)cc1 (centres unmarked)
Second: COc1ccc(N(CC(O)CN2CCOCC2)S(=O)(=O)c2ccccc2)cc1 (centres unmarked)
The “hERG current change (%, negative = inhibition) at 10uM” value of the first is higher: 23.7% for the first, -12.1% for the second.

First: CN(C)C=O.CN(C)c1ccc(/C=C/c2nc3ccccc3c(=O)n2-c2ccc(C(=O)O)cc2)cc1
Second: CC(C)Oc1ccccc1-c1cc(C(=O)N/N=C/c2cccnc2)c2ccccc2n1
The “hERG current change (%, negative = inhibition) at 10uM” value of the first is higher: 19.8% for the first, -51.1% for the second.

First: C=CCn1c(SCC(N)=O)nnc1-c1ccccc1O
Second: CC1(C)Cn2c(nnc2-c2ccccc2)S1
The “hERG current change (%, negative = inhibition) at 10uM” value of the first is lower: 0.103% for the first, 14.1% for the second.

First: CCOc1ccc(CCN2CN(CC)CNC2=S)cc1OCC
Second: CCOc1ccccc1CNS(=O)(=O)c1cc(-c2cc(C)no2)ccc1C
The “hERG current change (%, negative = inhibition) at 10uM” value of the first is higher: -0.457% for the first, -19% for the second.

First: COc1cccc(C(=O)NC(C)c2cccc3ccccc23)c1OC (centres unmarked)
Second: COc1ccc(/C(C)=N/NC(=O)c2ccccc2OCc2ccccc2)c(OC)c1
The “hERG current change (%, negative = inhibition) at 10uM” value of the first is lower: -10.4% for the first, 11.2% for the second.

Compared with S=C(NC1CCCCC1)N1CCc2ccccc2C1, Cc1ccccc1N/N=C/c1ccc(N2CCOCC2)cc1 is higher in “hERG current change (%, negative = inhibition) at 10uM” value: -5.33% for the first, -2.55% for the second.

Compared with Cc1cc2cc(CCNC(=O)c3ccc(S(=O)(=O)N4CCOCC4)cc3)c(=O)[nH]c2cc1C, Cc1ccc(S(=O)(=O)N(CC(O)CN2CCOCC2)c2cccc([N+](=O)[O-])c2)cc1 (centres unmarked) is lower in “hERG current change (%, negative = inhibition) at 10uM” value: 6.3% for the first, -34.5% for the second.

Going from Cc1ccnc(NS(=O)(=O)c2ccccc2)c1 to O=[N+]([O-])c1ccc(N(CC2CO2)S(=O)(=O)c2ccccc2)cc1 (centres unmarked), the “hERG current change (%, negative = inhibition) at 10uM” value falls from 15.2% to -43.9%.

First: COc1ccccc1CNS(=O)(=O)c1cc(-c2cc(C)no2)ccc1C(C)C
Second: COc1ccc(-c2cc(C)no2)cc1S(=O)(=O)NCCCN(C)Cc1ccccc1
The “hERG current change (%, negative = inhibition) at 10uM” value of the first is higher: 5.07% for the first, -29.9% for the second.

First: CCN(CCCNS(=O)(=O)c1cc(-c2cc(C)no2)ccc1C)Cc1ccccc1
Second: Cc1cc(-c2ccc(C)c(S(=O)(=O)NCCCN(Cc3ccccc3)C(C)C)c2)on1
The “hERG current change (%, negative = inhibition) at 10uM” value of the first is lower: -61.3% for the first, -36.9% for the second.

Compared with Cc1cc(-c2ccc(C)c(S(=O)(=O)NCCCN3CCN(c4ccccc4)CC3)c2)on1, CCc1ccc(-c2cc(C)no2)cc1S(=O)(=O)NCCCN1CCN(c2ccccc2)CC1 is higher in “hERG current change (%, negative = inhibition) at 10uM” value: -33.2% for the first, 1.91% for the second.

Going from O=C(Nc1ccc2oc(-c3cccnc3)nc2c1)c1ccc2c(c1)OCCO2 to O=C(N/N=C/c1cccnc1)c1ccccc1OCc1cccc(Br)c1, the “hERG current change (%, negative = inhibition) at 10uM” value falls from 20.2% to -17.1%.

Going from CCCCCC/C=C/c1ccc([C@H]2[C@H]3C=CC[C@@H](C)[C@@H]3C(=O)N2Cc2ccccc2)c(F)c1 to O=C(/C=C/c1ccccc1Cl)NCc1ccccc1, the “hERG current change (%, negative = inhibition) at 10uM” value rises from 4.76% to 10.2%.

Compared with S=C1NC(c2ccccc2)=NCN1c1ccc(Br)cc1, O=C(N/N=C/c1cccnc1)c1ccccc1OCc1ccc(Br)cc1 is lower in “hERG current change (%, negative = inhibition) at 10uM” value: -12.9% for the first, -52.6% for the second.

Going from COc1ccccc1N(CC(=O)NCCSCc1ccc(Cl)cc1)S(C)(=O)=O to O=C(N/N=C/c1cccnc1)c1ccccc1OCc1ccc(Cl)cc1, the “hERG current change (%, negative = inhibition) at 10uM” value falls from -0.283% to -38.4%.

Going from C=CCSc1nccc(-c2nn(-c3ccc(C)cc3)ccc2=O)n1 to Cc1ccc(N(CC2CO2)S(=O)(=O)c2ccc(C)cc2)cc1 (centres unmarked), the “hERG current change (%, negative = inhibition) at 10uM” value rises from -8.82% to -5.18%.

First: O=C1NC(=O)N(CCc2ccc(F)cc2)C(=O)/C1=C/c1cccs1
Second: Cc1ccc(N(CC(O)CN2C(=O)NC(C)(C)C2=O)S(=O)(=O)c2ccc([N+](=O)[O-])cc2)cc1 (centres unmarked)
The “hERG current change (%, negative = inhibition) at 10uM” value of the first is higher: 16.1% for the first, -32.7% for the second.

Compared with COc1ccc(/C=N/NC(=O)c2ccccc2OCc2ccccc2)c(OC)c1, COc1ccc(/C=N/NC(=O)c2ccccc2NC(=O)c2ccco2)c(OC)c1 is higher in “hERG current change (%, negative = inhibition) at 10uM” value: -53.8% for the first, 15.3% for the second.

First: O=C(COc1ccc(-c2ccccc2)cc1)N/N=C/c1cccnc1
Second: O=C(COc1ccccc1-c1ccccc1)N/N=C/c1cccnc1
The “hERG current change (%, negative = inhibition) at 10uM” value of the first is higher: 7.95% for the first, -52.8% for the second.

Going from O=C(COc1ccccc1-c1ccccc1)N/N=C/c1ccncc1 to C/C(=N\NC(=O)COc1ccccc1-c1ccccc1)c1cccnc1, the “hERG current change (%, negative = inhibition) at 10uM” value falls from -26.2% to -53.9%.

Going from C/C(=N\NC(=O)COc1ccccc1-c1ccccc1)c1ccccn1 to C/C(=N\NC(=O)Cc1ccccc1)c1cccnc1, the “hERG current change (%, negative = inhibition) at 10uM” value rises from -6.93% to 15.3%.

First: CSCCC(NS(=O)(=O)c1cc(C(=O)O)ccc1Cl)C(=O)O (centres unmarked)
Second: Cc1ccc(N(CC(O)CN2CCOCC2)S(=O)(=O)c2ccc([N+](=O)[O-])cc2)cc1 (centres unmarked)
The “hERG current change (%, negative = inhibition) at 10uM” value of the first is higher: 45% for the first, -65.2% for the second.

First: CCN(CC)C(=O)C1CCCN(C(=O)CCn2nnnc2CN2CCOCC2)C1 (centres unmarked)
Second: Cc1ccc(N(CC(O)CN2CCOCC2)S(=O)(=O)c2ccc3ccccc3c2)cc1 (centres unmarked)
The “hERG current change (%, negative = inhibition) at 10uM” value of the first is higher: 17.7% for the first, -67.4% for the second.

Going from Cl.NC(N)=NC(=O)c1nc(Cl)c(N)nc1N.O to NC(N)=NC(=O)c1nc(Cl)c(N)nc1N, the “hERG current change (%, negative = inhibition) at 10uM” value falls from -0.314% to -3.88%.

Going from NC(N)=NC(=O)c1nc(Cl)c(N2CCCCCC2)nc1N to Cl.O=S(=O)(c1ccc2ccccc2c1)N(CC(O)CN1CCOCC1)c1ccccc1 (centres unmarked), the “hERG current change (%, negative = inhibition) at 10uM” value rises from -58.6% to -47.9%.

In the case of Cc1ccc(N(CC2CO2)S(=O)(=O)c2ccc([N+](=O)[O-])cc2)cc1 (centres unmarked), the “hERG current change (%, negative = inhibition) at 10uM” value is reported as -69.3%.
